Where a name gives a salt, the structure may show the parent alone. ± gives the standard deviation of the averaged measurements.
Columns and labels:
Test in all cases: growth (OD600 after 10 h); higher = more growth (less inhibition)
[1] = test system: E. coli TESEC Alr+ wild-type control; settings: compound 0.1 mM; raw OD600 reference: median of DMSO wells 0.241, cell-free background 0.041
Experimental: (§1)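 TESEC Mtb Alr E. coli, or the Alr+ wild-type control, in 384-well plates with Prestwick library compounds at 0.1 mM and 1% DMSO, across arabinose induction levels of 1E3 to 1E7 nM. Growth is read as OD600 after 10 h at 37 °C in triplicate biological replicates.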

[2] = test system: E. coli TESEC Mtb Alr; settings: compound 0.1 mM
Experimental: as §1

[3] = test system: E. coli TESEC Mtb Asd; settings: compound 0.1 mM
Experimental: (§2)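 TESEC E. coli strains in which the native enzyme is deleted and replaced by arabinose-inducible Mtb Asd, DapB, CysH or TrpD, each grown in its selective medium. Strains were screened against the Prestwick library at 0.1 mM and 1% DMSO in 384-well format at low and high arabinose induction. Growth is read as OD600 after 10 h in triplicate.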

[4] = test system: E. coli TESEC Mtb DapB; settings: compound 0.1 mM
Experimental: as §2

[5] = test system: E. coli TESEC Mtb Alr; settings: compound 0.1 mM; remark: listed apart in the source
Experimental: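 TESEC Mtb Alr E. coli (ΔaraC ΔtolC ΔentC Δalr ΔdadX, arabinose-inducible Mtb Alr) or the Alr+ wild-type control strain, grown in defined M9-fructose medium without D-alanine in 96-well plates with Prestwick library compounds at 0.1 mM and 1% DMSO. Low Alr induction is 0.1 µM arabinose and high induction is 10 mM arabinose.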

[6] = arabinose 1000 nM, raw OD600 reference: median of DMSO wells 0.294, cell-free background 0.041
[7] = arabinose 10000 nM, raw OD600 reference: median of DMSO wells 0.264, cell-free background 0.041
[8] = arabinose 100000 nM, raw OD600 reference: median of DMSO wells 0.201, cell-free background 0.041
[9] = arabinose 1000000 nM, raw OD600 reference: median of DMSO wells 0.193, cell-free background 0.041
[10] = arabinose 10000000 nM, raw OD600 reference: median of DMSO wells 0.146, cell-free background 0.041
[11] = arabinose induction (level): High, raw OD600 reference: median of DMSO wells 0.331, cell-free background 0.041
[12] = arabinose induction (level): Low, raw OD600 reference: median of DMSO wells 0.417, cell-free background 0.041
[13] = arabinose induction (level): High, raw OD600 reference: median of DMSO wells […], cell-free background 0.041
[14] = arabinose induction (level): Low, raw OD600 reference: median of DMSO wells 0.227, cell-free background 0.041
[15] = arabinose 100 nM, raw OD600 reference: median of DMSO wells 0.413, cell-free background 0.052
[16] = arabinose 10000000 nM, raw OD600 reference: median of DMSO wells […], cell-free background 0.052

SMILES	growth [1]	growth [2, 6]	growth [2, 7]	growth [2, 8]	growth [2, 9]	growth [2, 10]	growth [3, 11]	growth [3, 12]	growth [4, 13]	growth [4, 14]	growth [5, 15]	growth [5, 16]
NC(=O)c1cnccn1 [Pyrazinamide]	0.244 ± 0.0055	0.284 ± 0.01	0.267 ± 0.0063	0.208 ± 0.03	0.185 ± 0.007	0.14 ± 0.0018	0.289 ± 0.057	0.382 ± 0.11	0.195 ± 0.029	0.209 ± 0.019	0.421 ± 0.013	0.366 ± 0.015
c1ccc([C@H]2CN3CCSC3=N2)cc1 [Levamisole hydrochloride]	0.253 ± 0.0028	0.286 ± 0.0062	0.279 ± 0.005	0.209 ± 0.017	0.186 ± 0.0053	0.142 ± 0.0042	0.364 ± 0.033	0.428 ± 0.026	0.182 ± 0.0088	0.214 ± 0.023	0.413 ± 0.0046	0.353 ± 0.019
CCC[C@H](N[C@@H](C)C(=O)N1[C@H](C(=O)O)C[C@@H]2CCCC[C@@H]21)C(=O)OCC [Perindopril]	0.252 ± 0.01	0.309 ± 0.0092	0.286 ± 0.0037	0.208 ± 0.016	0.198 ± 0.024	0.149 ± 0.0041	0.225 ± 0.016	0.392 ± 0.033	0.198 ± 0.01	0.239 ± 0.041	0.431 ± 0.0091	0.325 ± 0.0072
Cc1c(-c2ccccc2)oc2c(C(=O)OCCN3CCCCC3)cccc2c1=O [Flavoxate hydrochloride]	0.139 ± 0.0069	0.171 ± 0.0084	0.248 ± 0.0097	0.145 ± 0.0026	0.105 ± 0.0025	0.139 ± 0.0023	0.217 ± 0.06	0.381 ± 0.04	0.168 ± 0.011	0.234 ± 0.12	0.398 ± 0.015	0.262 ± 0.019
COc1ccccc1Oc1c(NS(=O)(=O)c2ccc(C(C)(C)C)cc2)nc(-c2ncccn2)nc1OCCO [Bosentan]	0.227 ± 0.0037	0.253 ± 0.0068	0.269 ± 0.014	0.276 ± 0.011	0.103 ± 0.0025	0.147 ± 0.0018	0.253 ± 0.045	0.335 ± 0.065	0.177 ± 0.022	0.247 ± 0.051	0.417 ± 0.0042	0.237 ± 0.015
CCCCc1ccc2[nH]c(NC(=O)OC)nc2c1 [Parbendazole]	0.244 ± 0.01	0.307 ± 0.0063	0.277 ± 0.0036	0.213 ± 0.034	0.206 ± 0.0056	0.156 ± 0.0051	0.279 ± 0.015	0.435 ± 0.0069	0.208 ± 0.0058	0.279 ± 0.031	0.4255 ± 0.003	0.374 ± 0.045
OC[C@H]1O[C@@H](Oc2ccc(O)cc2)[C@H](O)[C@@H](O)[C@@H]1O [Arbutin]	0.245 ± 0.012	0.325 ± 0.02	0.272 ± 0.011	0.193 ± 0.021	0.191 ± 0.0053	0.144 ± 0.0033	0.21 ± 0.011	0.362 ± 0.092	0.209 ± 0.003	0.246 ± 0.051	0.403 ± 0.017	0.317 ± 0.013
OCCN1CCN(CC/C=C2/c3ccccc3Sc3ccc(Cl)cc32)CC1 [Zuclopenthixol dihydrochloride]	0.0505 ± 0.0052	0.257 ± 0.0079	0.176 ± 0.005	0.1981 ± 0.0017	0.0779 ± 0.0011	0.14 ± 0.0078	0.205 ± 0.043	0.215 ± 0.011	0.179 ± 0.029	0.186 ± 0.038	0.156 ± 0.19	0.0523 ± 0.0015
CC(COc1ccccc1)N(CCCl)Cc1ccccc1 (configuration not stated) [Phenoxybenzamine hydrochloride]	0.0435 ± 0.0034	0.149 ± 0.01	0.0397 ± 0.0001	0.121 ± 0.0026	0.03927 ± 0.00029	0.0621 ± 0.00078	0.199 ± 0.018	0.261 ± 0.053	0.175 ± 0.013	0.228 ± 0.011	0.396 ± 0.0062	0.0624 ± 0.018
O=C1OC(CN2CCOCC2)CN1/N=C/c1ccc([N+](=O)[O-])o1 (configuration not stated) [Furaltadone hydrochloride]	0.04157 ± 0.00012	0.0421 ± 0.002	0.0409 ± 0.0001	0.04173 ± 5.8e-05	0.0404 ± 0.00046	0.0427 ± 0.0014	0.0534 ± 0.0031	0.0559 ± 0.0011	0.0577 ± 0.0081	0.0529 ± 0.00068	0.0601 ± 0.0022	0.0562 ± 0.0033
CCc1cc(Cl)c(OC)c(C(=O)NC[C@@H]2CCCN2CC)c1O [S(-)Eticlopride hydrochloride]	0.191 ± 0.013	0.242 ± 0.024	0.271 ± 0.0095	0.17 ± 0.0077	0.122 ± 0.0019	0.163 ± 0.0043	0.189 ± 0.015	0.356 ± 0.07	0.181 ± 0.011	0.259 ± 0.0028	0.399 ± 0.0083	0.272 ± 0.021
COC(c1ccccc1)(c1ccccc1)[C@H](Oc1nc(C)cc(C)n1)C(=O)O [Ambrisentan]	0.217 ± 0.0053	0.28 ± 0.0015	0.285 ± 0.0062	0.177 ± 0.024	0.224 ± 0.0037	0.13 ± 0.0029	0.284 ± 0.072	0.315 ± 0.053	0.191 ± 0.016	0.234 ± 0.021	0.41 ± 0.008	0.354 ± 0.015
Cc1cc(=O)n(-c2ccccc2)n1C [Antipyrine]	0.252 ± 0.0043	0.294 ± 0.014	0.257 ± 0.0094	0.221 ± 0.013	0.176 ± 0.0026	0.1436 ± 0.0012	0.305 ± 0.04	0.371 ± 0.014	0.191 ± 0.0076	0.204 ± 0.0077	0.412 ± 0.0087	0.379 ± 0.026
CN(C)CCN1C(=O)c2ccccc2N(C)c2ccccc21 [Dibenzepine hydrochloride]	0.234 ± 0.0039	0.312 ± 0.018	0.286 ± 0.0089	0.185 ± 0.03	0.167 ± 0.0098	0.139 ± 0.0036	0.23 ± 0.059	0.317 ± 0.04	0.165 ± 0.012	0.187 ± 0.0044	0.415 ± 0.0072	0.34 ± 0.015
CCOC(=O)C1=C(C)NC(C)=C(C(=O)OC)C1c1cccc(Cl)c1Cl (configuration not stated) [Felodipine]	0.0763 ± 0.012	0.0729 ± 0.024	0.0553 ± 0.0007	0.0562 ± 0.0017	0.0517 ± 0.00035	0.0625 ± 0.0023	0.0579 ± 0.0044	0.0538 ± 0.002	0.07363 ± 0.0005	0.0792 ± 0.032	0.3 ± 0.099	0.0862 ± 0.0057
CN1CCN2c3ccccc3Cc3ccccc3C2C1 (configuration not stated) [Mianserine hydrochloride]	0.179 ± 0.0089	0.198 ± 0.013	0.283 ± 0.017	0.211 ± 0.014	0.142 ± 0.011	0.17 ± 0.0078	0.222 ± 0.042	0.303 ± 0.04	0.189 ± 0.0025	0.243 ± 0.03	0.424 ± 0.0035	0.318 ± 0.015
